Test results published in PubChem BioAssay (NCI).
The panel holds about 79,000 compounds, 15% with a hit somewhere; the sample as a whole holds those more often. Calls of active or inactive are those of the source. No stated cut-off is given here; in the data, active means growth inhibition above about 70%; inactive means the rest.

Experiments:
[1] = NCI Yeast Anticancer Drug Screen. Data for the rad52 strain (AID 147);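 further: 0% = growth of vehicle-treated control cultures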; conditions: S. cerevisiae rad52 mutant growth inhibition, stronger effect = higher value
How it was run: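 DNA repair-defective yeast; compound exposure; growth scored against vehicle controls.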

[2] = NCI Yeast Anticancer Drug Screen. Data for the wt1 strain (AID 149);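 further: 0% = growth of vehicle-treated wt1 cultures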; conditions: S. cerevisiae wt1 strain (SPY 50644) growth inhibition, stronger effect = higher value
How it was run: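 Each compound is tested on wt1 yeast and the loss of growth versus vehicle gives the inhibition value.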

[3] = NCI Yeast Anticancer Drug Screen. Data for the rad50EPP+ strain (AID 151);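 further: 0% = growth of vehicle-treated control cultures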; conditions: S. cerevisiae rad50 mutant strain, stronger effect = higher value
How it was run: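 rad50EPP+ yeast treated with test compounds. Readout: growth vs vehicle control.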

[4] = NCI Yeast Anticancer Drug Screen. Data for the mgt1 strain (AID 153); conditions: S. cerevisiae mgt1 mutant growth inhibition, stronger effect = higher value
How it was run: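 Growth inhibition relative to vehicle controls was scored for the mgt1 yeast strain after compound exposure.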

[5] = NCI Yeast Anticancer Drug Screen. Data for the rad50 strain (AID 155);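 further: 0% = growth of vehicle-only cultures of the same strain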; conditions: S. cerevisiae rad50 strain growth inhibition, stronger effect = higher value
How it was run: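 Vehicle-treated cultures provide the reference for the growth inhibition reported for compound-exposed, repair-deficient yeast.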

[6] = NCI Yeast Anticancer Drug Screen. Data for the mec2-1 strain (AID 157); conditions: S. cerevisiae mec2-1 strain, stronger effect = higher value
How it was run: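 Growth inhibition is read against vehicle-treated controls after compound exposure of the mec2-1 yeast strain, which is defective in DNA damage repair or cell cycle control.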

[7] = NCI Yeast Anticancer Drug Screen. Data for the rad14 strain (AID 159);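 further: 0% = growth of vehicle-treated control cultures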; conditions: S. cerevisiae rad14 strain growth inhibition, stronger effect = higher value
How it was run: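 Inhibition of growth is reported for a repair-deficient yeast mutant following compound treatment, calculated relative to cultures that received vehicle.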

[8] = NCI Yeast Anticancer Drug Screen. Data for the sgs1 mgt1 strain (AID 161);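 further: 0% = growth of cultures given vehicle only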; conditions: S. cerevisiae sgs1 mgt1 strain, stronger effect = higher value
How it was run: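 This yeast growth screen uses a strain with defined DNA-repair lesions; compound-treated growth is compared with vehicle-treated growth.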

[9] = NCI Yeast Anticancer Drug Screen. Data for the CLN2oe strain (AID 163);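 further: 0% = growth of vehicle-only control cultures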; conditions: S. cerevisiae CLN2oe strain, stronger effect = higher value
How it was run: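 Compound-treated yeast; growth vs vehicle ctrl = % inhibition. Genetically altered strain (cell-cycle control).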

[10] = NCI Yeast Anticancer Drug Screen. Data for the cln2 rad14 strain (AID 165);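 further: 0% = growth equal to vehicle treated cultures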; conditions: S. cerevisiae cln2 rad14 strain, stronger effect = higher value
How it was run: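 Growth inhibition, relative to vehicle-treated controls, is the read-out. The test organism is a yeast strain with defined genetic alterations, cln2 rad14.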

[11] = NCI Yeast Anticancer Drug Screen. Data for the bub3 strain (AID 167); conditions: S. cerevisiae bub3 mutant strain, stronger effect = higher value
How it was run: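 Mutant yeast screening strain plus compound; vehicle-treated cultures serve as the 0% inhibition reference.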

[12] = NCI Yeast Anticancer Drug Screen. Data for the wt2 strain (AID 169); conditions: S. cerevisiae wt2 strain growth inhibition, stronger effect = higher value
How it was run: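 Compound exposure of yeast; growth compared with vehicle controls; inhibition reported.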

[13] = NCI Yeast Anticancer Drug Screen. Data for the mlh1 strain (AID 171);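 further: 0% = growth of vehicle-treated control cultures of the same strain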; conditions: S. cerevisiae mlh1 strain growth inhibition, stronger effect = higher value
How it was run: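 Compounds are applied to a genetically altered yeast strain, and its growth is compared with that of vehicle-treated cultures to give percent inhibition.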

[14] = NCI Yeast Anticancer Drug Screen. Data for the sgs1 strain (AID 173);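 further: 0% = growth of vehicle-only control cultures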; conditions: S. cerevisiae sgs1 mutant, stronger effect = higher value
How it was run: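 Compounds applied to genetically altered yeast; growth compared with vehicle-treated cultures to give % inhibition.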

[15] = NCI Yeast Anticancer Drug Screen. Data for the rad18 strain (AID 177); conditions: S. cerevisiae rad18 mutant growth inhibition, stronger effect = higher value
How it was run: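 Compounds are applied to a repair-deficient yeast strain, and growth is compared with that of vehicle-treated cultures to give percent inhibition.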

[16] = at 5.0 µM (retest, dose inferred, filed as 0.5)
[17] = at 50.0 µM (retest, dose inferred, filed as 5.0)

Measured: growth inhibition

CCN(CC)C(=S)SC(=S)N(CC)CC
active: [1]; at 33.0 µM 96% | [1]; at 100.0 µM 98% | [2]; at 33.0 µM 92% | [2]; at 100.0 µM 99% | [3]; at 33.0 µM 91% | [3]; at 100.0 µM 99% | [4]; at 33.0 µM 95% | [4]; at 100.0 µM 98% | [5]; at 33.0 µM 79% | [5]; at 50.0 µM 90% | [5]; at 100.0 µM 97% | [6]; at 33.0 µM 97% | [6]; at 50.0 µM 93.7% | [6]; at 100.0 µM 97% | [7]; at 33.0 µM 99% | [7]; at 100.0 µM 98% | [8]; [17] 87% | [8]; at 50.0 µM 92.8% | [9]; at 100.0 µM 98% | [11]; at 50.0 µM 91.4% | [11]; at 100.0 µM 97% | [12]; at 33.0 µM 98% | [12]; at 100.0 µM 99% | [13]; at 33.0 µM 88% | [13]; at 100.0 µM 98% | [14]; at 33.0 µM 90% | [14]; at 100.0 µM 98% | [15]; at 33.0 µM 95% | [15]; at 100.0 µM 98%
inactive: [1]; at 1.2 µM -33% | [1]; at 3.7 µM -17% | [1]; at 11.0 µM 27% | [2]; at 1.2 µM -25% | [2]; at 3.7 µM -16% | [2]; at 11.0 µM 28% | [3]; at 1.2 µM -1% | [3]; at 3.7 µM 7% | [3]; at 11.0 µM 37% | [4]; at 1.2 µM -42% | [4]; at 3.7 µM -43% | [4]; at 11.0 µM 16% | [5]; at 1.2 µM -15% | [5]; at 3.7 µM 15% | [5]; [16] 10% | [5]; at 11.0 µM 29% | [5]; [17] 46% | [6]; at 1.2 µM -34% | [6]; at 3.7 µM -10% | [6]; [16] 6% | [6]; at 11.0 µM 32% | [6]; [17] 48% | [7]; at 1.2 µM -31% | [7]; at 3.7 µM -4% | [7]; at 11.0 µM 34% | [8]; [16] -9% | [9]; at 1.2 µM 0% | [9]; at 3.7 µM -8% | [9]; at 11.0 µM 18% | [9]; at 33.0 µM 63% | [10]; [16] -15% | [10]; [17] 18% | [10]; at 50.0 µM 40.2% | [11]; at 1.2 µM -25% | [11]; at 3.7 µM -21% | [11]; [16] 0% | [11]; at 11.0 µM -22% | [11]; at 33.0 µM 27% | [11]; [17] 58% | [12]; at 1.2 µM -21% | [12]; at 3.7 µM 32% | [12]; at 11.0 µM 60% | [13]; at 1.2 µM -38% | [13]; at 3.7 µM -48% | [13]; at 11.0 µM -6% | [14]; at 1.2 µM -43% | [14]; at 3.7 µM -18% | [14]; at 11.0 µM 44% | [15]; at 1.2 µM -26% | [15]; at 3.7 µM 6% | [15]; at 11.0 µM 53%

CC(=O)O[C@H]1CC[C@@]2(C)C(=CC[C@@H]3C2CC[C@]2(C)C(=O)NC(=O)CC32)C1 (stereo not given in full)
active: [4]; at 33.0 µM 76% | [4]; at 100.0 µM 70% | [8]; [17] 74% | [8]; at 50.0 µM 81.5% | [12]; at 33.0 µM 73% | [12]; at 100.0 µM 71% | [13]; at 33.0 µM 75% | [14]; at 11.0 µM 70% | [14]; at 33.0 µM 86% | [14]; at 100.0 µM 79%
inactive: [1]; at 1.2 µM -33% | [1]; at 3.7 µM -35% | [1]; at 11.0 µM -42% | [1]; at 33.0 µM -29% | [1]; at 100.0 µM -41% | [2]; at 1.2 µM -17% | [2]; at 3.7 µM -7% | [2]; at 11.0 µM -21% | [2]; at 33.0 µM -17% | [2]; at 100.0 µM -21% | [3]; at 1.2 µM -8% | [3]; at 3.7 µM 0% | [3]; at 11.0 µM 25% | [3]; at 33.0 µM 54% | [3]; at 100.0 µM 27% | [4]; at 1.2 µM -28% | [4]; at 3.7 µM -19% | [4]; at 11.0 µM 56% | [5]; at 1.2 µM -31% | [5]; at 3.7 µM -29% | [5]; [16] -21% | [5]; at 11.0 µM -20% | [5]; at 33.0 µM -25% | [5]; [17] -29% | [5]; at 50.0 µM 12.4% | [5]; at 100.0 µM -28% | [6]; at 1.2 µM -21% | [6]; at 3.7 µM -15% | [6]; [16] -44% | [6]; at 11.0 µM -13% | [6]; at 33.0 µM -43% | [6]; [17] -6% | [6]; at 50.0 µM -12.2% | [6]; at 100.0 µM -23% | [7]; at 1.2 µM -29% | [7]; at 3.7 µM -27% | [7]; at 11.0 µM -26% | [7]; at 33.0 µM -11% | [7]; at 100.0 µM -41% | [8]; [16] 21% | [9]; at 1.2 µM 2% | [9]; at 3.7 µM -4% | [9]; at 11.0 µM -16% | [9]; at 33.0 µM -13% | [9]; at 100.0 µM -23% | [10]; [16] -6% | [10]; [17] 13% | [10]; at 50.0 µM 29.5% | [11]; at 1.2 µM -14% | [11]; at 3.7 µM -29% | [11]; [16] 1% | [11]; at 11.0 µM -22% | [11]; at 33.0 µM -20% | [11]; [17] 46% | [11]; at 50.0 µM 9.95% | [11]; at 100.0 µM -31% | [12]; at 1.2 µM 8% | [12]; at 3.7 µM 19% | [12]; at 11.0 µM 46% | [13]; at 1.2 µM 1% | [13]; at 3.7 µM 17% | [13]; at 11.0 µM 57% | [13]; at 100.0 µM 64% | [14]; at 1.2 µM 16% | [14]; at 3.7 µM 40% | [15]; at 1.2 µM -1% | [15]; at 3.7 µM 0% | [15]; at 11.0 µM 1% | [15]; at 33.0 µM 4% | [15]; at 100.0 µM 0%
